Assay results from the supplement of paper PMC6897291.

Assays:
U-2932 [1] = experiment: growth inhibition by drug alone (1 - RLU/untreated control) (fraction); higher = stronger inhibition; conditions: 177Lu-lilotomab satetraxetan 0 ug/ml
How it was run: (§1)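 Growth inhibition was calculated from RealTime-Glo RLU against untreated no-drug wells. Values equal 1 − RLU/mean of 48 untreated no-drug wells per plate, read daily from day 3 after 1 h at 37°C. RIVA and U-2932 cells, with or without 18 h pretreatment by a radiolabelled anti-CD37 antibody conjugate (~600 MBq/mg; 0.5 µg/ml RIVA, 1 µg/ml U-2932), were washed and plated at 3,000 cells/well on compound-printed plates at 10/100 nM (RIVA) or 10/1,000 nM (U-2932).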

RIVA [2] = experiment: as above; conditions: 177Lu-lilotomab satetraxetan 0 ug/ml
How it was run: as §1

U-2932 [3] = experiment: growth inhibition by drug plus 177Lu-lilotomab satetraxetan (1 - RLU/untreated control) (fraction); higher = stronger inhibition; conditions: 177Lu-lilotomab satetraxetan 1 ug/ml
How it was run: as §1

RIVA [4] = experiment: as above; conditions: 177Lu-lilotomab satetraxetan 0.5 ug/ml
How it was run: as §1

Row | Compound | growth inhibition by drug alone (U-2932 [1]; 10 nM, time (day): 3) | growth inhibition by drug alone (U-2932 [1]; 10 nM, time (day): 4) | growth inhibition by drug alone (U-2932 [1]; 10 nM, time (day): 5) | growth inhibition by drug alone (U-2932 [1]; 10 nM, time (day): 6) | growth inhibition by drug alone (U-2932 [1]; 1000 nM, time (day): 3) | growth inhibition by drug alone (U-2932 [1]; 1000 nM, time (day): 4) | growth inhibition by drug alone (U-2932 [1]; 1000 nM, time (day): 5) | growth inhibition by drug alone (U-2932 [1]; 1000 nM, time (day): 6) | growth inhibition by drug alone (RIVA [2]; 10 nM, time (day): 3) | growth inhibition by drug alone (RIVA [2]; 10 nM, time (day): 4) | growth inhibition by drug alone (RIVA [2]; 10 nM, time (day): 5) | growth inhibition by drug alone (RIVA [2]; 10 nM, time (day): 6) | growth inhibition by drug alone (RIVA [2]; 100 nM, time (day): 3) | growth inhibition by drug alone (RIVA [2]; 100 nM, time (day): 4) | growth inhibition by drug alone (RIVA [2]; 100 nM, time (day): 5) | growth inhibition by drug alone (RIVA [2]; 100 nM, time (day): 6) | growth inhibition by drug plus 177Lu-lilotomab satetraxetan (U-2932 [3]; 10 nM, time (day): 3) | growth inhibition by drug plus 177Lu-lilotomab satetraxetan (U-2932 [3]; 10 nM, time (day): 4) | growth inhibition by drug plus 177Lu-lilotomab satetraxetan (U-2932 [3]; 10 nM, time (day): 5) | growth inhibition by drug plus 177Lu-lilotomab satetraxetan (U-2932 [3]; 10 nM, time (day): 6) | growth inhibition by drug plus 177Lu-lilotomab satetraxetan (U-2932 [3]; 1000 nM, time (day): 3) | growth inhibition by drug plus 177Lu-lilotomab satetraxetan (U-2932 [3]; 1000 nM, time (day): 4) | growth inhibition by drug plus 177Lu-lilotomab satetraxetan (U-2932 [3]; 1000 nM, time (day): 5) | growth inhibition by drug plus 177Lu-lilotomab satetraxetan (U-2932 [3]; 1000 nM, time (day): 6) | growth inhibition by drug plus 177Lu-lilotomab satetraxetan (RIVA [4]; 10 nM, time (day): 3) | growth inhibition by drug plus 177Lu-lilotomab satetraxetan (RIVA [4]; 10 nM, time (day): 4) | growth inhibition by drug plus 177Lu-lilotomab satetraxetan (RIVA [4]; 10 nM, time (day): 5) | growth inhibition by drug plus 177Lu-lilotomab satetraxetan (RIVA [4]; 10 nM, time (day): 6) | growth inhibition by drug plus 177Lu-lilotomab satetraxetan (RIVA [4]; 100 nM, time (day): 3) | growth inhibition by drug plus 177Lu-lilotomab satetraxetan (RIVA [4]; 100 nM, time (day): 4) | growth inhibition by drug plus 177Lu-lilotomab satetraxetan (RIVA [4]; 100 nM, time (day): 5) | growth inhibition by drug plus 177Lu-lilotomab satetraxetan (RIVA [4]; 100 nM, time (day): 6)
1 | CCC(C)n1ncn(-c2ccc(N3CCN(c4ccc(OCC5COC(Cn6cncn6)(c6ccc(Cl)cc6Cl)O5)cc4)CC3)cc2)c1=O (centres undefined) [Itraconazole (Sporanox)] | 0.0829 | 0.0704 | 0.0582 | -0.11 | 0.0952 | 0.087 | 0.0678 | -0.00563 | -0.0197 | 0.0654 | -0.0473 | -0.325 | -0.037 | 0.0162 | 0.00541 | -0.0886 | 0.0224 | 0.0823 | 0.142 | 0.126 | 0.102 | 0.147 | 0.188 | 0.311 | 0.61 | 0.642 | 0.66 | 0.668 | 0.407 | 0.522 | 0.541 | 0.559
2 | Cc1nc(N)sc1-c1ccnc(Nc2ccc(N3CCOCC3)cc2)n1 | 0.00864 | -0.0087 | -0.0373 | -0.101 | 0.0735 | 0.00717 | 0.0172 | 0.253 | -0.0458 | -0.131 | -0.156 | -0.327 | -0.0826 | -0.139 | -0.133 | -0.233 | -0.0148 | 0.00212 | 0.025 | 0.0655 | 0.0555 | 0.0326 | 0.0942 | 0.374 | 0.375 | 0.481 | 0.505 | 0.525 | 0.398 | 0.486 | 0.498 | 0.487
3 | CC1(C)CNc2cc(NC(=O)c3cccnc3NCc3ccncc3)ccc21 [Motesanib Diphosphate] | 0.0212 | -0.0392 | -0.0873 | -0.298 | -0.0958 | -0.0733 | -0.118 | -0.248 | -0.0638 | -0.211 | -0.283 | -0.584 | -0.22 | -0.341 | -0.349 | -0.452 | -0.0309 | -0.0326 | -0.0402 | 0.00139 | -0.132 | -0.033 | -0.00123 | 0.0914 | 0.361 | 0.516 | 0.536 | 0.546 | 0.45 | 0.537 | 0.536 | 0.512
4 | COc1ccc(S(=O)(=O)Nc2cccnc2Nc2ccc(O)cc2)cc1 | 0.0231 | -0.0101 | -0.0159 | 0.0329 | 0.889 | 0.918 | 0.932 | 0.948 | -0.0856 | -0.157 | -0.215 | -0.37 | -0.353 | -0.364 | -0.406 | -0.581 | -0.0595 | 0.0116 | 0.0522 | 0.105 | 0.896 | 0.923 | 0.934 | 0.956 | 0.454 | 0.511 | 0.525 | 0.533 | 0.416 | 0.502 | 0.51 | 0.5
5 | CCC(=O)N1CCN(c2ccc(-n3c(=O)ccc4cnc5ccc(-c6cnc7ccccc7c6)cc5c43)cc2C(F)(F)F)CC1 [Torin 1] | 0.203 | 0.128 | 0.0048 | -0.022 | 0.9 | 0.883 | 0.866 | 0.87 | 0.0288 | 0.0386 | -0.0391 | -0.398 | 0.409 | 0.37 | 0.289 | 0.104 | 0.168 | 0.161 | 0.208 | 0.242 | 0.904 | 0.878 | 0.875 | 0.879 | 0.556 | 0.599 | 0.631 | 0.621 | 0.595 | 0.604 | 0.565 | 0.531
6 | Cc1cnc(NC(=O)Nc2cc(Br)c(C)cc2OC[C@@H]2CNCCO2)cn1 | 0.0563 | 0.0329 | 0.0344 | 0.113 | 0.227 | 0.217 | 0.207 | 0.233 | -0.0313 | -0.0243 | -0.0759 | -0.161 | 0.0523 | 0.0207 | -0.0517 | -0.0919 | -0.00545 | 0.00557 | 0.0372 | 0.164 | 0.245 | 0.335 | 0.376 | 0.486 | 0.47 | 0.531 | 0.56 | 0.57 | 0.176 | 0.216 | 0.235 | 0.246
7 | COC(=O)Nc1nc2cc(C(=O)c3cccs3)ccc2[nH]1 [Nocodazole] | 0.162 | 0.111 | 0.0124 | -0.0733 | 0.959 | 0.967 | 0.972 | 0.977 | -0.0176 | -0.0388 | -0.162 | -0.595 | 0.948 | 0.956 | 0.957 | 0.953 | 0.00977 | 0.0511 | 0.0524 | 0.13 | 0.971 | 0.978 | 0.982 | 0.984 | 0.402 | 0.532 | 0.541 | 0.547 | 0.956 | 0.968 | 0.974 | 0.979
